Source: the supplement of paper PMC10849652
The full data set covers some 7,900 targets. This sample favours those with a hit. About 0.6% of all pairs of compound and target were hits.

What was measured:
Experiment in all cases: log2 fold change, soluble protein after heating vs DMSO (PISA); higher = thermal stabilisation; K562 cells, 10 uM, 30 min; active = over 0.2 and 3.5 SD of the protein, either way, in both replicates (recomputed)
bafetinib = compound: Cc1ccc(NC(=O)c2ccc(CN3CC[C@H](N(C)C)C3)c(C(F)(F)F)c2)cc1Nc1nccc(-c2cncnc2)n1 [bafetinib]
Outline: (§1)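 For each measurement, 10 μM compound was applied for 30 min to K562 cells at 2×10^6 cells/mL. Aliquots were heated for 3 min across 48°C-58°C, pooled, and extracted in PBS with 0.5% NP-40 at 4°C; the supernatant after 21,000xg for 90 min was soluble protein. This was quantified by TMTpro 16plex LC-MS/MS with channel sums equalised, and thermal stability was reported relative to control samples from duplicates, on a log2 fold-change scale.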

[1] = compound: Cc1cccc(CC(=O)N2CCc3c2ccc(-c2cn(C)c4ncnc(N)c24)c3F)n1
Outline: as §1

nilotinib = compound: Cc1cn(-c2cc(NC(=O)c3ccc(C)c(Nc4nccc(-c5cccnc5)n4)c3)cc(C(F)(F)F)c2)cn1 [nilotinib]
Outline: as §1

[2] = compound: Cc1nc(Nc2n[nH]c3c2CN(C(=O)N[C@H](CN(C)C)c2ccccc2)C3(C)C)c2sccc2n1
Outline: as §1

dasatinib = compound: Cc1nc(Nc2ncc(C(=O)Nc3c(C)cccc3Cl)s2)cc(N2CCN(CCO)CC2)n1 [dasatinib]
Outline: as §1

[3] = compound: Cc1ncc(-c2ccnc(Nc3ccc(S(C)(=O)=O)cc3)n2)n1C(C)C
Outline: as §1

[4] = compound: Cn1cc(-c2ccc3c(c2)CCN3C(=O)Cc2cccc(C(F)(F)F)c2)c2c(N)ncnc21
Outline: as §1

[5] = compound: Cn1cc(-c2ccc3nnc(C(F)(F)c4ccc5ncccc5c4)n3n2)cn1
Outline: as §1

tipifarnib = compound: Cn1cncc1[C@@](N)(c1ccc(Cl)cc1)c1ccc2c(c1)c(-c1cccc(Cl)c1)cc(=O)n2C [tipifarnib]
Outline: as §1

mubritinib = compound: FC(F)(F)c1ccc(/C=C/c2nc(COc3ccc(CCCCn4ccnn4)cc3)co2)cc1 [mubritinib]
Outline: as §1

Measured: log2 fold change

WASH2P (UniProt Q6VEQ5)
inactive: bafetinib -0.06 | [1] 0.017 | nilotinib -0.069 | [2] -0.019 | dasatinib 0.03 | [3] 0.01 | [4] -0.008 | [5] 0.011 | tipifarnib 0.043 | mubritinib 0.06

TNFRSF10A (UniProt O00220)
inactive: bafetinib -0.044 | [1] -0.051 | nilotinib 0.061 | [2] -0.055 | dasatinib -0.015 | [3] 0.058 | [4] -0.082 | [5] -0.005 | tipifarnib -0.054 | mubritinib -0.05

VWA3B isoform 6 (UniProt Q502W6)
inactive: bafetinib 0.074 | [1] 0.024 | nilotinib -0.128 | [2] 0.075 | dasatinib 0.148 | [3] -0.129 | [4] 0.045 | [5] 0.003 | tipifarnib 0.047 | mubritinib 0.014

XPO1 (UniProt O14980)
Sequence of UniProt O14980 (O14980 whole entry, looked up): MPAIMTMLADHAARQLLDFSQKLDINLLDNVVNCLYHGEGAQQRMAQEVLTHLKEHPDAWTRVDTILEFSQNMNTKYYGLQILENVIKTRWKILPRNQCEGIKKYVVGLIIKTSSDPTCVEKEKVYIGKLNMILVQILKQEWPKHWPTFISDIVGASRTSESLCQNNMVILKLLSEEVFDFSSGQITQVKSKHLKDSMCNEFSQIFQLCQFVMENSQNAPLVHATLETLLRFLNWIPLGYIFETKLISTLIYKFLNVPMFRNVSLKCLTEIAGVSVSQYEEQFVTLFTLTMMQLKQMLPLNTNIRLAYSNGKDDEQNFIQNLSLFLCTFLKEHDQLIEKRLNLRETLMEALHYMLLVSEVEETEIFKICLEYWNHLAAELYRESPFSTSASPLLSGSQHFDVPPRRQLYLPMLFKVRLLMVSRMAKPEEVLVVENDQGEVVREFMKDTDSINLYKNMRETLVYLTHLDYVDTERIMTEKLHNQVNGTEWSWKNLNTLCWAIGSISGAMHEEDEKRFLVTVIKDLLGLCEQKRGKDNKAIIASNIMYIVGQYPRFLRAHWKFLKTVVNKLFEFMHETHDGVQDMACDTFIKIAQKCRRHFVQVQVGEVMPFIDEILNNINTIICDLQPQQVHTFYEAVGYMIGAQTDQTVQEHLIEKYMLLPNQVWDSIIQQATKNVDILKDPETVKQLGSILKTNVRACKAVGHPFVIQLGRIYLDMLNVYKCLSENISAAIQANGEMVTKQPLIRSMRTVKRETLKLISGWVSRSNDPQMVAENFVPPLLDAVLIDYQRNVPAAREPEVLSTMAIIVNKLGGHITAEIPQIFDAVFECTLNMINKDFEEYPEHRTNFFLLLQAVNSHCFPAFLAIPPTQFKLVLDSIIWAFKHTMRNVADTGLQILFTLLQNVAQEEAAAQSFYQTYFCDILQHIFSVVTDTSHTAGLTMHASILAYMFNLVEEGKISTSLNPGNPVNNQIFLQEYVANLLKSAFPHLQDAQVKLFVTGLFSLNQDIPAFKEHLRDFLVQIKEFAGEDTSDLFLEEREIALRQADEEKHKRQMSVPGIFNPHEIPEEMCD
inactive: bafetinib -0.003 | [1] 0.042 | nilotinib -0.114 | [2] -0.037 | dasatinib -0.154 | [3] 0.001 | [4] 0.005 | [5] -0.008 | tipifarnib -0.159 | mubritinib 0.042

WASHC3 (UniProt Q9Y3C0)
inactive: bafetinib -0.06 | [1] -0.032 | nilotinib -0.042 | [2] 0.001 | dasatinib 0.047 | [3] 0.028 | [4] 0.035 | [5] 0.048 | tipifarnib 0.029 | mubritinib 0.003

TOM1L1 (UniProt O75674)
active: [1] -0.265
inactive: bafetinib -0.025 | nilotinib -0.003 | [2] -0.069 | dasatinib -0.04 | [3] 0.087 | [4] 0.031 | [5] 0.032 | tipifarnib 0.06 | mubritinib 0.034

USP34 (UniProt Q70CQ2)
inactive: bafetinib -0.004 | [1] -0.002 | nilotinib -0.054 | [2] 0.034 | dasatinib -0.141 | [3] -0.223 | [4] -0.012 | [5] 0.033 | tipifarnib -0.134 | mubritinib -0.049

U2AF2 (UniProt P26368)
Sequence of UniProt P26368 (P26368 whole entry, looked up): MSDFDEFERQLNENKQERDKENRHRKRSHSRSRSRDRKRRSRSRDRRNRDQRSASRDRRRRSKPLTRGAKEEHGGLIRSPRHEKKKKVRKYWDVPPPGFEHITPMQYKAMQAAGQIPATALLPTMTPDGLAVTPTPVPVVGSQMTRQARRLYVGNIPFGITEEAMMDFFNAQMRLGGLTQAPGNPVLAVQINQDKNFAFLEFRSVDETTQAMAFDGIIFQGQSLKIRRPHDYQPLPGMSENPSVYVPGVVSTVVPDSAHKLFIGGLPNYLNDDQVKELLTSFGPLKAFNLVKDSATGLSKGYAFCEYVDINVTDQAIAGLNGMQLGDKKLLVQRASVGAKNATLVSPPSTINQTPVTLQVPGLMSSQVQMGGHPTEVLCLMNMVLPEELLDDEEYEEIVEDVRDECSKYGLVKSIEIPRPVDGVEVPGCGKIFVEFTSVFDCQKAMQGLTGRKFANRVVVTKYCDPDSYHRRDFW
inactive: bafetinib -0.019 | nilotinib -0.003 | dasatinib 0.018 | [3] 0.049 | [4] -0.011 | [5] -0.044 | tipifarnib 0.045 | mubritinib -0.051
active: [1] -0.241 | [2] -1.66

UBC (UniProt P0CG48)
Sequence of UniProt P0CG48 (P0CG48 whole entry, looked up): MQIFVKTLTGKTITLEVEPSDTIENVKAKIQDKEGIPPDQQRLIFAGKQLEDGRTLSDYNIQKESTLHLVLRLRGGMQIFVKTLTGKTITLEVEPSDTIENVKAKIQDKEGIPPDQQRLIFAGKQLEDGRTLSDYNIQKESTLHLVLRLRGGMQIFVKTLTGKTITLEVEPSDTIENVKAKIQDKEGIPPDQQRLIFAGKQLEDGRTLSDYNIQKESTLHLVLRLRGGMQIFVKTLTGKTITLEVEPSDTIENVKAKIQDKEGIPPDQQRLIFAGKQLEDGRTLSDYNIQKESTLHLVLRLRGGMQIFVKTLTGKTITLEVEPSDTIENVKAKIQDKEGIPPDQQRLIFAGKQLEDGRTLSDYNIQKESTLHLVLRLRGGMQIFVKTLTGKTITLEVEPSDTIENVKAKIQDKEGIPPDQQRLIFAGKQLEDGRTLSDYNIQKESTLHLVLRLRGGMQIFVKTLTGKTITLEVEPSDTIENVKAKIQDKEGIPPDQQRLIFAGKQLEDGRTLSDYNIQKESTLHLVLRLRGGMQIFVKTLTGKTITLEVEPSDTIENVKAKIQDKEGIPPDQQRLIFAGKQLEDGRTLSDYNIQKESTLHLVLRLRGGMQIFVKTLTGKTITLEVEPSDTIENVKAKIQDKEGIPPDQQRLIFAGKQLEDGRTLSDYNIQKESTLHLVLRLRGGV
inactive: bafetinib 0.055 | [1] -0.156 | nilotinib 0.116 | [2] 0.013 | dasatinib 0.02 | [3] -0.025 | [4] 0.003 | [5] 0.07 | tipifarnib -0.051 | mubritinib 0.005

TMEM263 (UniProt Q8WUH6)
inactive: bafetinib -0.434 | [1] 0.037 | nilotinib -0.079 | [2] -0.027 | dasatinib -0.249 | [3] 0.124 | [4] -0.011 | [5] 0.02 | tipifarnib -0.182 | mubritinib 0.054

VPS39 (UniProt Q96JC1)
inactive: bafetinib -0.032 | [1] 0.069 | nilotinib -0.019 | [2] -0.068 | dasatinib -0.15 | [3] -0.017 | [4] 0.033 | [5] 0.003 | tipifarnib -0.058 | mubritinib 0.027

VPS13B (UniProt Q7Z7G8)
inactive: bafetinib -0.075 | [1] -0.012 | nilotinib -0.005 | [2] 0.049 | dasatinib 0.047 | [3] -0.004 | [4] 0.005 | [5] 0.029 | tipifarnib 0.037 | mubritinib 0.01

USP15 (UniProt Q9Y4E8)
inactive: bafetinib -0.01 | [1] 0.047 | nilotinib -0.064 | [2] -0.082 | dasatinib -0.099 | [3] 0.005 | [4] 0.021 | [5] 0.044 | tipifarnib -0.081 | mubritinib 0.023

WDR41 (UniProt Q9HAD4)
inactive: bafetinib -0.139 | [1] 0.169 | nilotinib 0 | [2] -0.076 | dasatinib -0.082 | [3] -0.017 | [4] 0.012 | [5] -0.003 | tipifarnib 0.023 | mubritinib 0.071

VPS28 (UniProt Q9UK41)
inactive: bafetinib -0.017 | [1] -0.021 | nilotinib -0.153 | [2] -0.063 | dasatinib -0.209 | [3] -0.019 | [4] 0.01 | [5] 0.006 | tipifarnib -0.051 | mubritinib 0.046

UBE2D1 (UniProt P51668)
Sequence of UniProt P51668 (P51668 whole entry, looked up): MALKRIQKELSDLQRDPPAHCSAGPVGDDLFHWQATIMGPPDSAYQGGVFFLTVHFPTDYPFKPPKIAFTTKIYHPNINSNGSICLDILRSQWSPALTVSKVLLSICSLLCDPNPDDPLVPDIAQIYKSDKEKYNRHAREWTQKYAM
inactive: bafetinib -0.065 | nilotinib -0.002 | [2] 0.046 | dasatinib -0.083 | [3] -0.074 | [4] 0.036 | [5] -0.075 | tipifarnib -0.089 | mubritinib 0.085
active: [1] -0.345

USP3 (UniProt Q9Y6I4)
Sequence of UniProt Q9Y6I4 (Q9Y6I4 whole entry, looked up): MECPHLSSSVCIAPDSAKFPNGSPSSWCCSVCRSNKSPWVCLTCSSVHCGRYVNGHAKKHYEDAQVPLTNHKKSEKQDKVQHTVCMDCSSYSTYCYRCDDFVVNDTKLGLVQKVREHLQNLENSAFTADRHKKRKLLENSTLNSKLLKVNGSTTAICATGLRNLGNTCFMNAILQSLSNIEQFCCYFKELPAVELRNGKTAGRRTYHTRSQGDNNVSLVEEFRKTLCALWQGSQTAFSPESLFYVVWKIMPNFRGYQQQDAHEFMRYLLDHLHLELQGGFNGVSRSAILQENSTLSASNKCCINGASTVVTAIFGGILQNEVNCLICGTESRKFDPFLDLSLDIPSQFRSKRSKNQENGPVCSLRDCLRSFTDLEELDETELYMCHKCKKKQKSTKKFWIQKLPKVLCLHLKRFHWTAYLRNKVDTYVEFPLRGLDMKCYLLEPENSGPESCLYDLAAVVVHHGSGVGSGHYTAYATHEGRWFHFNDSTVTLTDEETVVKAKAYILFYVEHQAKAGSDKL
inactive: bafetinib 0.011 | [1] -0.009 | nilotinib -0.125 | [2] -0.198 | dasatinib -0.185 | [3] -0.026 | [4] 0.027 | [5] -0.023 | tipifarnib -0.226 | mubritinib 0.045

TXNL1 (UniProt O43396)
Sequence of UniProt O43396 (O43396 whole entry, looked up): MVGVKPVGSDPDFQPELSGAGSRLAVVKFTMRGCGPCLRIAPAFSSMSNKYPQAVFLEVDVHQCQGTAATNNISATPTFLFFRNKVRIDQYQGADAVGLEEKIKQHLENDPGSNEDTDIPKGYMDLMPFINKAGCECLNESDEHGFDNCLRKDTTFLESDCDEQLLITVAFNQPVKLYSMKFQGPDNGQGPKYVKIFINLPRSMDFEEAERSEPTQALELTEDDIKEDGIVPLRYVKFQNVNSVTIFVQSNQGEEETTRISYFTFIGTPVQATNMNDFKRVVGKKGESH
inactive: bafetinib 0.04 | [1] 0.005 | nilotinib -0.035 | [2] -0.006 | dasatinib -0.074 | [3] 0.008 | [4] -0.004 | [5] -0.035 | tipifarnib -0.06 | mubritinib 0.057

U2AF1 isoform 2 (UniProt Q01081)
inactive: bafetinib 0.037 | [1] -0.06 | nilotinib -0.017 | dasatinib -0.056 | [3] 0.058 | [4] 0.01 | [5] -0.06 | tipifarnib 0.034 | mubritinib -0.099
active: [2] -1.31

TMEM192 (UniProt Q8IY95)
inactive: bafetinib -0.148 | [1] -0.083 | nilotinib 0.019 | [2] -0.002 | dasatinib 0.109 | [3] -0.042 | [4] -0.034 | [5] -0.051 | tipifarnib 0.051 | mubritinib -0.032

TXNL4B (UniProt Q9NX01)
inactive: bafetinib -0.1 | [1] 0.005 | nilotinib 0.003 | [2] -0.041 | dasatinib -0.042 | [3] 0.01 | [4] 0.007 | [5] 0.028 | tipifarnib 0.008 | mubritinib 0.17

USP24 (UniProt Q9UPU5)
inactive: bafetinib 0.037 | [1] 0.034 | nilotinib 0.096 | [2] 0.007 | dasatinib -0.098 | [3] 0.09 | [4] 0.144 | [5] 0.105 | tipifarnib -0.072 | mubritinib 0.056

TPP1 (UniProt O14773)
inactive: [1] 0.007 | nilotinib 0.008 | [2] -0.031 | dasatinib -0.051 | [3] 0.022 | [4] -0.025 | [5] 0 | tipifarnib 0.049 | mubritinib -0.001
active: bafetinib -0.48

WDR7 (UniProt Q9Y4E6)
inactive: bafetinib -0.034 | [1] 0.082 | nilotinib -0.089 | [2] -0.01 | dasatinib -0.058 | [3] -0.034 | [4] 0.085 | [5] -0.084 | tipifarnib 0.058 | mubritinib -0.118

VPS51 (UniProt Q9UID3)
Sequence of UniProt Q9UID3 (Q9UID3 whole entry, looked up): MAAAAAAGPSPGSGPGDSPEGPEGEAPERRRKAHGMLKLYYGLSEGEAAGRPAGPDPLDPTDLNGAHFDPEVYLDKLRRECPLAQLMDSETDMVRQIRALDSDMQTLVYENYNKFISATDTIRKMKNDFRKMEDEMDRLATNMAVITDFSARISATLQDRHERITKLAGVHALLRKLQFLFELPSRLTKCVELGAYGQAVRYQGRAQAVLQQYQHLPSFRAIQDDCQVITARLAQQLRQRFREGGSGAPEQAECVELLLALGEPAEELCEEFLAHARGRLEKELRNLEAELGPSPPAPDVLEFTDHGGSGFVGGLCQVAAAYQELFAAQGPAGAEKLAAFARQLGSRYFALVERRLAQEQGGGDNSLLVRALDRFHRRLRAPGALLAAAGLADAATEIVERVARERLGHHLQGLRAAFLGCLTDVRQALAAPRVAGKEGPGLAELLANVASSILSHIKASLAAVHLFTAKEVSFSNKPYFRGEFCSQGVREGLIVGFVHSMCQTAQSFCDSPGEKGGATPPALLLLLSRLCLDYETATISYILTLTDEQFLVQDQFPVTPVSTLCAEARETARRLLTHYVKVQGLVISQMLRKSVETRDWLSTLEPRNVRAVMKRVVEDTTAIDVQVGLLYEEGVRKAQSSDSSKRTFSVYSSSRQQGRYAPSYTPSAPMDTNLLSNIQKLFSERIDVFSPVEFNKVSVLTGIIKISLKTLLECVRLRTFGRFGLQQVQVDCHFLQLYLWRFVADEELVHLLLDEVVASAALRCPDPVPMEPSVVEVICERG
inactive: bafetinib 0.009 | [1] 0.039 | nilotinib -0.089 | [2] -0.037 | dasatinib -0.126 | [3] -0.042 | [4] -0.075 | [5] -0.008 | tipifarnib -0.095 | mubritinib 0.083

USP25 isoform 3 (UniProt Q9UHP3)
Sequence of UniProt Q9UHP3 (Q9UHP3 whole entry, looked up): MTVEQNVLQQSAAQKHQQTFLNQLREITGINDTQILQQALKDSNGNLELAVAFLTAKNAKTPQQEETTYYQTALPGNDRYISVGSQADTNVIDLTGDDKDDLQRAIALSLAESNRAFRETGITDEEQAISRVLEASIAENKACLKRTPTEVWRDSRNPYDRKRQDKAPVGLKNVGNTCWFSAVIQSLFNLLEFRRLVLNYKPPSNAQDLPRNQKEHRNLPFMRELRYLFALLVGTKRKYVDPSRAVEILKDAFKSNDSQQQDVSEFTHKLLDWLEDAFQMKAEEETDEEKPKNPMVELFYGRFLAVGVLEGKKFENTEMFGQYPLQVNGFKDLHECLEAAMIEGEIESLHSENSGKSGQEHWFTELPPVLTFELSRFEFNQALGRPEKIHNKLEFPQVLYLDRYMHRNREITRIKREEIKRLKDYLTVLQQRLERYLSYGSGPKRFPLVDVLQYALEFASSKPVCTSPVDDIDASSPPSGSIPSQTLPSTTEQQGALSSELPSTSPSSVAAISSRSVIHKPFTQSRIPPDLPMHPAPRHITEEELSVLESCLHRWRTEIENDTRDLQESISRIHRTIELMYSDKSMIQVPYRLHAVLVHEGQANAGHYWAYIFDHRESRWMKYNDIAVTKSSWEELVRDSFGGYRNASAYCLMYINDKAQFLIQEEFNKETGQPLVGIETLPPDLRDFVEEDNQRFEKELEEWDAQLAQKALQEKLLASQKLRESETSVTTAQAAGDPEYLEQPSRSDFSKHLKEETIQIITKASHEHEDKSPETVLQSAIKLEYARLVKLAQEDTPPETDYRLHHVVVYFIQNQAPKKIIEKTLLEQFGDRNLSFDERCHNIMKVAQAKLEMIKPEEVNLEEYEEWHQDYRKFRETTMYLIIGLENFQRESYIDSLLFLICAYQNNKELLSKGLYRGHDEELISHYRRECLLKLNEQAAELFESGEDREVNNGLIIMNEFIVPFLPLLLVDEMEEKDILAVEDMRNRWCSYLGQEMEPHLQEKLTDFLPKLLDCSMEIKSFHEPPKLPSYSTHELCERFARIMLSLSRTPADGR
inactive: bafetinib -0.043 | [1] 0.029 | nilotinib -0.021 | [2] -0.017 | dasatinib -0.048 | [3] 0.018 | [4] -0.038 | [5] 0.009 | tipifarnib -0.024 | mubritinib 0.023

TOMM5 isoform 2 (UniProt Q8N4H5)
inactive: bafetinib -0.141 | [1] -0.114 | nilotinib 0.079 | [2] 0.004 | dasatinib -0.004 | [3] -0.079 | [4] 0.062 | [5] 0.217 | tipifarnib 0.107 | mubritinib 0.038

UHRF1BP1 (UniProt Q6BDS2)
inactive: bafetinib 0.042 | [1] 0.015 | nilotinib 0.138 | [2] 0.003 | dasatinib 0.044 | [3] -0.023 | [4] 0.045 | [5] 0.021 | tipifarnib -0.005 | mubritinib 0.028

TMEM161A (UniProt Q9NX61)
inactive: bafetinib -0.156 | [1] 0.043 | nilotinib -0.157 | [2] 0.023 | dasatinib -0.09 | [3] -0.021 | [4] -0.05 | [5] -0.025 | tipifarnib -0.165 | mubritinib 0.027

XPOT (UniProt O43592)
inactive: bafetinib -0.014 | [1] 0.013 | nilotinib -0.083 | [2] -0.012 | dasatinib -0.13 | [3] 0.083 | [4] -0.075 | [5] 0.066 | tipifarnib -0.173 | mubritinib 0.077
